This is one part of a sample in which hits are shown more often than they occur.
AmpC inh no detg: inhibitors of E. coli AmpC beta-lactamase without detergent; Potency, µM (series often up to 57.1 µM), inactives show at the highest dose activity change, negative = inhibition, actives largely listed as inhibitors; AmpC nitrocefin hydrolysis, absorbance 480 nm, 0.0001% Triton; P00811; hit rate 0.52% among 330,000;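 further: potency means the concentration at half of the fitted maximal effect; plate controls were no compound for no effect and no enzyme for full effect; nearly all actives have a fitted effect of over 20% in size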
Target sequence (P00811 whole entry, looked up): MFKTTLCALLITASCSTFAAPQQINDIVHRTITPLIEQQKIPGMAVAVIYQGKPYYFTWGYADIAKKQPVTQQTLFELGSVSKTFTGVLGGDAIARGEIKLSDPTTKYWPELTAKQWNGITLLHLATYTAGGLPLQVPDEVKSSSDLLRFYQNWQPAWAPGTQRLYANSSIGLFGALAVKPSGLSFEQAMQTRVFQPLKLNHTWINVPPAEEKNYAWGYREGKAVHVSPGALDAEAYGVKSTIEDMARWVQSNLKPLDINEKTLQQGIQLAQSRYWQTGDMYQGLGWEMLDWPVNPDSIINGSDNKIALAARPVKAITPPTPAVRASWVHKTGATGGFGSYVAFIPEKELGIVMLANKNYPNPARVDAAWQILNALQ
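AmpC (5.3 nM in the dispensed reagent) in 20 mM phosphate pH 7.0 with 0.01% (detergent screen) or 0.0001% Triton X-100 was preincubated with compounds for 15 min at room temperature. Nitrocefin was then added from an 800 uM solution, and hydrolysis was followed at 480 nm.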
SARS PLP yeast: SARS-CoV PLP inhibition in yeast; hit rate 0.19% among 330,000; Potency, µM (highest dose often 32.9 µM), for the others: at the highest dose activity, positive = growth rescue, most hits filed as activators; S. cerevisiae expressing SARS-CoV PLpro, growth rescue; calls by dose curve; further: potency means the concentration at half of the fitted maximal effect; 0% is about no effect; nearly all actives have a fitted effect of over 55% in size
AMA1-RON2 inh: AMA1-RON2 (P. falciparum) interaction inhibition | hit rate 0.2% among 360,000 | Potency, µM (highest dose often 58.2 µM), for inactives: at the highest dose activity change, negative = inhibition, hits mostly inhibitors | AlphaScreen AMA1-biotinylated RON2 peptide binding;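 further: potency means the concentration at half of the fitted maximal effect; 0% = vehicle wells and -100% = peptide control; nearly all actives have a fitted effect of over 45% in size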
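AMA1 (3D7) with his tag at 25 nM final met compounds first, then biotinylated RON2 peptide at 25 nM; detection used donor plus acceptor beads, 10 µg/mL apiece, read by AlphaScreen after 30 min at room temperature.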
CHX counter: counter-screen hit for Shiga toxin inhibitors, cycloheximide | cell reporter, cycloheximide protein synthesis inhibition counterscreen | max response, % | hit rate 12% among 300,000 | AID 2314; in the data active means max response mostly above about 13%, no sharp cut-off; inactive means mostly below about 14%; further: read at 38.3 µM for the half of the compounds with a filed dose; 0% is about no effect
AmpC detergent: AmpC beta-lactamase inhibition with detergent present; AID 485294; hit rate 0.041% among 370,000; AmpC hydrolysis of nitrocefin, absorbance 480 nm, 0.01% Triton; P00811; Potency, µM (series often up to 114 µM), without a hit: at the top dose activity change, negative = inhibition, most hits filed as inhibitors;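 further: potency means the concentration at half of the fitted maximal effect; 0% = no-compound wells and -100% = no-enzyme wells; nearly all actives have a fitted effect of over 25% in size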
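AmpC (5.3 nM in the dispensed reagent) in 20 mM phosphate pH 7.0 with 0.01% (detergent screen) or 0.0001% Triton X-100 was preincubated with compounds for 15 min at room temperature. Nitrocefin was then added from an 800 uM solution, and hydrolysis was followed at 480 nm.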
Shiga toxin inh: inhibitors of Shiga toxin in Vero cells | AID 2315 | inhibition, % at 38.7 µM | Vero cells, Shiga toxin protein synthesis inhibition reporter | hit rate 9.2% among 290,000; in the data active means inhibition mostly above about 28%, no sharp cut-off; inactive means mostly below about 43%; further: 0% is about no effect
* = called active by the depositor; ? = inconclusive; / = no result shown; + = active, no number; [ ] = another dose, or the depositor's remark. Unless noted, the call rests on the fitted dose curve; in most records, active means well fitted curve in the direction sought with a large enough effect; inconclusive means small, poorly fitted or top-dose-only effect, or another doubt; inactive means no such curve, though single readings can be large; an effect the other way counts as inactive or inconclusive.

SMILES | AmpC inh no detg | SARS PLP yeast | AMA1-RON2 inh | CHX counter | AmpC detergent | Shiga toxin inh
CCC(=O)c1ccc(OCC(=O)Nc2ccc(S(=O)(=O)Nc3cc(C)nc(C)n3)cc2)cc1 | -16% | 8% | -2% | / | / | /
Cc1ccc(CNC(=S)N2CCOCC2)cc1 | -8% | -1% | 17% | -6 | -8% | 2
Cc1ccc2nsnc2c1NC(=O)c1ccc([N+](=O)[O-])cc1 | -9% | 0% | -3% | -2 | ? | 8
CCOC(=O)N1CCN(C(=O)COc2ccc(S(=O)(=O)Nc3ccc(OCC)cc3)cc2)CC1 | 108% | 2% | 3% | -3 | 0% | -11
O=C(NCCc1ccccc1F)c1[nH]c(C(F)(F)F)nc1-c1ccccc1 | / | / | -10% | / | / | /
OCc1ccccc1N=Cc1cccnc1 | -9% | 1% | -5% | -5 | ? | 3
COc1ccc(Cl)cc1NC(=S)NCCc1ccc(S(N)(=O)=O)cc1 | -17% | 1% | -1% | -3 | 9% | 8
N/C(=N\OC(=O)Cc1ccc(Cl)cc1)c1cccnc1 | -1% | -5% | 2% | 15* | 1% | -23
COc1ccc(N2CCN(C(=O)CSc3ncccc3-c3nc4ccccc4[nH]3)CC2)cc1 | -7% | 9% | 9% | 21* | ? | 24
Fc1cccc(Cl)c1Cn1ncc2ccccc21 | -19% | 0% | 10% | 28* | 0% | 31*
Cc1ccc(-c2nc3ncccn3c2Nc2ccc3c(c2)OCCO3)cc1 | -4% | 0% | -3% | 3 | 13% | -5
Cc1cc(C(=O)COC(=O)c2ccccc2O)c(C)n1CC1CCCO1 (stereo not given) | -1% | 11% | -21% | / | -10% | /
O=S(=O)(c1cccs1)N1CN(Cc2ccc(Cl)cc2)c2nc3ccccc3nc21 | -17% | 4% | 0% | 15* | -12% | 10
COc1ccc(/C=N/NC(=O)c2ccco2)cc1Cn1nc(C)c([N+](=O)[O-])c1C | -46% | 1% | 6% | 9 | 6% | -10
Cc1c(C(=O)c2ccccc2)oc2ccc3ccccc3c12 | -19% | 0% | -16% | 51* | -4% | 106*
COc1ccc(C(CNc2ccc(S(=O)(=O)N3CCN(C)CC3)cc2[N+](=O)[O-])N(C)C)cc1 (stereo not given) | -4% | 4% | -14% | / | 0% | /
Cc1cc(C(=O)NC(CC(C)C)C(=O)O)cc(C)c1[N+](=O)[O-] (stereo not given) | -14% | 0% | 10% | 8 | -8% | 1
CC(C)Cc1cc(C(=O)Nc2sc3c(c2C#N)CCC3)no1 | -27% | -8% | 19% | 0 | -6% | -9
CCn1ccc(C(=O)Nc2ncc(C)s2)n1 | -4% | 1% | 24% | 28* | 2% | 57*
Cc1ccc(-c2nnn(CC(=O)NC3CC4CCC3C4)n2)cc1 (stereo not given) | -8% | -12% | -8% | 12* | -1% | 12
CCc1ccc(Nc2nc3c(S(=O)(=O)c4cccc(Cl)c4)nnn3c3ccsc23)cc1 | / | / | / | / | -5% | /
Cc1ccc(N(C(=O)Cc2cccs2)C(C(=O)NC2CCCCC2)c2ccccn2)cc1C (stereo not given) | 63% | -26% | 14% | 16 | -11% | 32*
Cc1ccc(CC(=O)Nc2ccc(Cl)cn2)cc1 | -24% | -18% | -9% | 41* | 2% | 70*
C=CCn1c(NCc2ccc(OC)cc2)nc2ccccc21 | -26% | -2% | -1% | 18* | -9% | 40*
O=C(NCCN1CCOCC1)C(=O)NCC1CCCO1 (stereo not given) | -10% | -7% | -13% | -3 | -7% | -4
SMILES | AmpC inh no detg | SARS PLP yeast | AMA1-RON2 inh | CHX counter | AmpC detergent | Shiga toxin inh
OCCN(/C=N/c1nc(-c2ccc(Br)cc2)cs1)CCO | 11% | -43% | -20% | 30* | 3% | 64*
O=C(c1cc(COc2ccc(F)cc2Cl)on1)N(CCO)Cc1cccs1 | 91% | -3% | -7% | 20* | 4% | 49
COc1ccc(N2C(=O)c3ccccc3NC2(C)C)cc1 | -15% | -1% | 4% | 15 | 2% | 73*
Cc1ccc([N+](=O)[O-])cc1NC(=S)NC(=O)C(C)(C)C | -3% | -9% | -2% | 14* | -5% | 34
Cc1c(O)ccc(/C=N/Nc2nc(-c3cccnc3)nc3ccccc23)c1O | -42% | -1% | 73% | 59* | -7% | 49*
COc1cccc(O)c1CN1CCC(C(=O)Nc2ccc(-c3cccc(C)c3)cc2)CC1 | -25% | 2% | -16% | 1 | 5% | 22
CC/C(C)=N/Nc1nc(-c2cc3cccc(OC)c3oc2=O)cs1 | -49% | -1% | 65% | 47* | -9% | 53*
COc1cccc(-n2cc(-c3ccc(F)cc3)[nH]c2=S)c1 | -52% | -2% | 63% | 37* | -4% | 86*
CCOC(=O)C1=C(C)N(C[C@@H]2CC[C@@H](Cc3ccc(-c4ccccc4)cc3)O2)C(=O)NC1c1ccc(C(F)(F)F)cc1 (stereo not given in full) | -26% | 14% | 6% | / | / | /
CCOC(=O)C/C(C)=N/NC(=O)Nc1ccccc1 | -14% | 9% | 7%[11.6 µM] | 40* | -1% | +
COc1ccc(C(=O)Nc2nc3cc4c(cc3s2)OCO4)c(OC)c1 | 9% | 0% | -1% | 38* | -7% | 66*
CC(C)COc1ccc(C(=O)Nc2ccc(NC(=O)c3ccco3)c(Cl)c2)cc1 | -11% | -2% | 0% | 13 | -6% | 6
c1ccc(C2=NNC(=NCc3ccc4c(c3)OCO4)SC2)cc1 | -48% | 28% | 21% | 18* | -10% | 80*
COCCn1c(SCC(=O)Nc2ccc(OC)cc2)nnc1-c1ccoc1C | -2% | 2% | 15% | 2 | 5% | -4
OC[C@H]1O[C@@H](c2nc(-c3ccccc3Br)no2)[C@H](O)[C@@H]1O | / | / | 0% | / | / | /
CC(=O)c1c(C)[nH]c(C(=O)OCC(=O)NCCc2ccc(F)cc2)c1C | -12% | -1% | 11% | -4 | -3% | 2
CCOC(=O)CSc1nnc(N)s1 | 2% | 0% | -19% | -1 | -7% | -3
NC(=O)CSc1nc2ccccc2c(=O)n1Cc1ccco1 | -19% | 12% | -1% | -4 | -2% | 1
CCOC(=O)Nc1ccc(C)cc1Br | -11% | 5% | 9% | 1 | 1% | -2
CCN(CCn1cccn1)C(=O)c1ccc(OC2CCN(C(=O)COC)CC2)cc1 | -13% | -6% | -19% | 21* | ? | 33
CCCCn1nc(NC(=O)c2cccs2)c2cc3cc(OC)ccc3nc21 | -18% | -21% | 135% | 14 | -4% | -3
CN(C)S(=O)(=O)c1ccc(S(=O)(=O)N2CCN(CCC#N)CC2)cc1 | -13% | 6% | 20% | -4 | ? | -8
Cc1cc(C)nc(Nc2nc3ccccc3[nH]2)n1 | 5% | 4% | -1% | 29* | ? | 90*
O=C(NC(=S)Nc1cccc2c(O)cccc12)c1ccco1 | -52% | -5% | 54% | 26* | -8% | 109*
CC(NC(=O)COC(=O)CCc1ccc(S(=O)(=O)N2CCOCC2)cc1)C1CC2CCC1C2 (stereo not given) | 142% | -9% | 0% | 36* | 0% | -15
C[C@@H]1O[C@@H](OC2C(O)C(OCCc3ccc(O)c(O)c3)OC(CO)C2OC(=O)/C=C/c2ccc(O)c(O)c2)[C@H](O)[C@H](O)[C@H]1O (stereo not given in full) | 36% | -3% | / | / | -7% | /
O=C1NC(=Nc2ccc(Cl)cc2)SC1Cc1cc(Cl)ccc1Cl (stereo not given) | -30% | 0% | -2% | 0 | -11% | 23
O=C1CNC(=S)N1c1nc2ccccc2s1 | -44% | -15% | -3% | 29* | -4% | 82*
COc1ccc(C(=O)OCC(=O)NC23CC4CC(CC(C4)C2)C3)c(O)c1 | / | / | 5% | / | / | /
